Test [1] can be described thus: liver-stage malaria parasite growth inhibition, primary screen, cell-based, HepG2, luciferase luminescence, HepG2 viability (AID 624349; in the data active means parasite load remaining mostly below about 12%, no sharp cut-off; inactive means mostly above about 10%;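 further: 100% = mean of DMSO negative control wells on the same plate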). The following applies: P. berghei liver stage in HepG2, luciferase luminescence, concentration not given here; parasite load remaining: stronger effect = lower value; viability: measured here: HepG2 viability without parasites.
The subject of test [2] is Hepatitis C virus NS3 helicase. The experiment in a line: HCV NS3 helicase inhibitors, primary screen, biochemical, fluorescence polarization, LOPAC1280 library (AID 687035; in the data active means inhibition above about 37%). The note with it: Purified HCV NS3 helicase, Cy5-dT15 ssDNA binding fluorescence polarization; stronger effect = higher value; concentration not given here. (In fluorescence polarisation assays a small probe gives low polarisation when free and higher when bound to something large.)

A short description of test [3]: Cy5 fluorescence quenching or enhancement artefacts, artefact control for HCV NS3 helicase inhibitor project, biochemical, LOPAC1280 (AID 687037; call rule not given here). The note with it: Cy5-DNA-NS3h complex fluorescence interference counterscreen. In general terms: A counterscreen serves to expose hits that act by an unwanted route or on another target.
Test [4] is described as follows: SU-DIPG-XXV glioma cell viability, MIPE5.0 library, qHTS (AID 1347068; cut-off not given, nearly all actives have IC50 up to about 30 µM;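 on IC50: cells exposed to compound for 48 hours before viability readout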). For orientation: In qHTS, concentration-response curves come from the screen itself.
A short description of test [5]: sensitizers of A549 cells to miR-34 induction, primary screen, imaging, A549 dox-inducible miR-34, nuclei and caspase counts (AID 1347080). The note with it: A549 miR-34 inducible, Hoechst nuclei count, 48 h.
Test [6] is described as follows: phospholipid biosynthesis inhibitors in animal cells, primary screen, cell-based, LOPAC library, screen 4 (AID 1347384; call rule not given here). The following applies: phospholipid biosynthesis inhibition screen, at 10 µM.
Test [7] is described as follows: viability rescue of complex I mutant cybrids, primary screen, cell-based, galactose medium, ATP luminescence (AID 1645843;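 active means z-score of at least 1.8 in each of two replicates, scored against plate mean and spread of sample wells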;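 further: positive z means more ATP and so rescue of galactose-driven cybrid death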). The note with it: complex I mutant cybrid cells, 72 h, stronger effect = higher value.
Where [8] appears, read: stronger effect = lower value, cell number ratio, induced over uninduced.
[9] abbreviates: measured here: relative caspase fold change +Dox/-Dox.
[10] abbreviates: measured here: total cells with miR-34 induction, stronger effect = lower value.
Setting [11] is: measured here: total cells without miR-34 induction.

SMILES strings stand for the structures. Several values for one entry are separate records, joined by “and”; a condition that tells them apart may be missing. Equal entries are not always repeated. Results filed as inconclusive are left out. Activity calls are given as the source filed them.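 How the source made its calls, unless noted: active means compounds whose cell count with miR-34 switched on is under 0.7 times the count with it off; inactive means the rest.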

As a reminder, the viability is the share of living cells, or the viability signal relative to a control. One may read the inhibition as how much of the control response was suppressed. For the molecule `O=C1NC(=O)/C(=C/c2ccc3nccnc3c2)S1`, the parasite load remaining in test [1] was 25.6% (inactive). In test [1], this molecule came in with a viability of 76.4%. Further, in test [2], the inhibition was 0% (inactive). Moreover, the fluorescence ratio (interference) in test [3] was 1 (inactive). The outcome in test [4] and in test [6] was inactive. Besides, the fold change was 0.99 (inactive) and 0.764 (inactive) in test [5] (setting [8]); 0.943 and 0.46 in test [5] (setting [9]). The cell count was 3810 and 4630 in test [5] (setting [10]); 3850 and 6050 in test [5] (setting [11]). Also, in test [7], the z-score was 0.905 (inactive).
For the molecule `Cc1ccc(Nc2cc(N[C@@H]3CCCC[C@@H]3N)nnc2C(N)=O)nc1C`, in test [4], the molecule was classed as inactive.
On the same count and under the same terms, to `O=C(O)CC1CCC(c2ccc(-c3ccc(Nc4ccc(C(F)(F)F)nc4)cn3)cc2)CC1` (configuration not stated) belongs “inactive”.
On to `C=C1C[C@@H](O)[C@H](/C=C/[C@@H](O)CCCCC)[C@H]1C/C=C\CCCC(=O)O`, for which the fold change was 0.899 (inactive) in test [5] (setting [8]) and 1.24 in test [5] (setting [9]). The results for the cell count in test [5] (setting [10]) and in test [5] (setting [11]) were 5620 and 6250, respectively.
Usually IC50 stands for the concentration that inhibits the measured activity by half. Turning to `COc1cc2c(NC3CCN(C4CCCCC4)CC3)nc(N3CCCN(C(C)C)CC3)nc2cc1OCCCN1CCCCC1`, the IC50 in test [4] was 5.9 µM (active).
For the molecule `CCOC(=O)C1=CCCCC1S(=O)(=O)Nc1ccc(F)cc1Cl` (configuration not stated), the outcome in test [4] was inactive.
For the molecule `COc1ccc(/C=C/c2ccccc2F)cc1`, the figures for the fold change in test [5] (setting [8]) and in test [5] (setting [9]) were 0.866 (inactive) and 1.67, respectively. The values for the cell count in test [5] (setting [10]) and in test [5] (setting [11]) were 5810 and 6700, respectively.
The corresponding values for `CCCCC[C@H](O)/C=C/[C@@H]1[C@@H](CCCCCCC(=O)O)[C@H](O)C[C@@H]1O` are 0.98 (inactive), 1.16, 6220 and 6350.
Regarding `COc1cc([C@@H]2c3cc4c(cc3[C@@H](OC3OC5COC(C)OC5C(O)C3O)[C@H]3COC(=O)[C@H]23)OCO4)cc(OC)c1O` (some centres not stated), the figures for the fold change in test [5] (setting [8]) and in test [5] (setting [9]) were 0.828 (inactive) and 1.04, respectively. The cell count in test [5] (setting [10]) came to 1840; in test [5] (setting [11]) it was 2230.
On to `CCCCC(C)(C)[C@H](O)/C=C/[C@H]1[C@H](O)CC(=O)[C@@H]1CCCCCCC(=O)O`, for which the fold change in test [5] (setting [8]) is 0.94 (inactive); in test [5] (setting [9]), 1.17. Moreover, the figures for the cell count in test [5] (setting [10]) and in test [5] (setting [11]) were 5660 and 6020, respectively.
`CC(C)(C)S(=O)(=O)c1ccc2nccc(Nc3n[nH]c4ccc(F)cc34)c2c1`: in test [4], the call was inactive.
Turning to `CCCCC/C=C\C=C\[C@H](O)CCCCCCCC(=O)O`, the fold change in test [5] (setting [8]) is 1.01 (inactive); in test [5] (setting [9]) it was 1.02. Also, the results for the cell count in test [5] (setting [10]) and in test [5] (setting [11]) were 5810 and 5740, respectively.
Regarding `CN(CCO)C1CCN(c2ccc(Nc3ncc4c5ccnc(F)c5n(C5CCCC5)c4n3)nc2)CC1`, the outcome in test [4] was inactive.
Still for that read-out and setting: to `C=CC(=O)N[C@H]1CCOC[C@H]1Nc1ncc2cc(-c3c(Cl)c(OC)cc(OC)c3Cl)ccc2n1` belongs “inactive”.

Values taken from PubChem BioAssay.
